Assay results: PubChem BioAssay AID463254 (National Center for Advancing Translational Sciences (NCATS), 2010)
The campaign covered roughly 330,000 compounds. About 40 (0.01%) were called active. What follows is part of a selection rich in actives, with near analogues and random picks from the rest. A call without a number means that no potency is given here. A number with no mark means an inactive call. Calls follow the shape of the dose curve; as a rule, active = well fitted inhibition curve with a large enough effect; inconclusive = small, poorly fitted or top-dose-only effect, or effect the other way; inactive = flat fitted curve, though single readings scatter.

molecular target: Ubiquitin carboxyl-terminal hydrolase 2 (Homo sapiens) (UniProt O75604); assay: qHTS Assay for Inhibitors of Ubiquitin-specific Protease USP2a Using CHOP2 as the Reporter; settings: USP2 core, Ub-CHOP2 coupled fluorogenic reporter, 485/531; series mostly up to 38.3 µM
From the text: NIH Molecular Libraries Screening Centers Network [MLSCN] NIH Chemical Genomics Center [NCGC] MLSCN Grant: XO1-MH079852-01 PI Name: Nicholson, Ben. Progenra Inc, Malvern, PA NCGC Assay Overview: Homeostasis of cellular proteins is maintained through a combination of synthesis and degradation. The pathway that accounts for the majority of protein degradation is the ubiquitin-proteasomal pathway. Ubiquitin (Ub) is highly conserved in all cells and the generation of a multi-Ub chain typically targets proteins for degradation by the proteasome. However, ubiquitination is highly reversible and dynamic. Deubiquitination, the reverse process, is catalyzed through the action of enzymes referred to as isopeptidases or deubiquitinating enzymes (DUBs). This group of enzymes is collectively responsible for maintaining adequate pools of free ubiquitin and regulating the ubiquitination status of cellular proteins. The class of DUBs referred to as the ubiquitin-specific proteases (USP) family functions endoproteolytically to cleave Ub chains from a wide range of protein substrates. USP2a deubiquitinates fatty acid synthase (FASN) which has recently been identified as an emerging oncology target. To identify inhibitors of USP2a a cell-free assay was employed. […] The reporter enzyme chosen is an enterokinase called CHOP2, which is activated when the Ub is cleaved by USP2. The free and now activated reporter can subsequently act on its reporter substrate. Thus, this coupled assay gives a fluorescent read-out at excitation/emission wavelengths of 485/531. The assay was developed by Progenra, Inc. and has been licensed for sale by LifeSensors, Inc. as Ub-CHOP2-Reporter-Kit (#PR1101).
NCGC Assay Protocol Summary: The assay buffer, prepared fresh at the day of the assay, contains 20mM Tris-HCl pH 8.0, 2mM CaCl2, 2mM beta-Mercaptoethanol, 0.05% CHAPS. 3ul of 20nM (10nM final) USP2 core, which is stored on ice, is dispensed into a medium-binding black solid Kalypsys 1,536 well plate using the Kalypsys dispenser. The assay plate is then pinned with 23nL compound with the Kalypsys pintool in columns 5-48. The controls are pinned as follows: column 1 two-fold dilutions of 2M NEM in duplicate; column 2 2M NEM (final concentration 38.2mM); column 3&4 DMSO. The assay plate is incubated at RT for 30min. Subsequently, 1.5uL of 100nM (25nM final) Ub-CHOP2 and 1.5uL of 100nM (25nM final) Reporter Substrate (both stored on ice and protected from light) were dispensed into the plate using the Kalypsys dispenser. Plates were read after 60min RT incubation on a ViewLux (Perkin Elmer) plate reader using the following wavelengths Ex 485nm /Em 531nm. Data were normalized to the to AC100 inhibition (NEM). Concentration-response curves were fitted to the normalized data and the concentration-response curves were then classified based on curve quality (r2), response magnitude and degree of measured activity. The time zero reading was used to flag fluorescence artifacts. Keywords: ubiquitination, deubiquitination, proteases, profluorescent, MLSMR, MLPCN, NIH Roadmap, qHTS, NCGC
Potency is read from the fitted curve at half-maximal effect.

Ubiquitin carboxyl-terminal hydrolase 2 (Homo sapiens), sequence (O75604 whole entry, looked up): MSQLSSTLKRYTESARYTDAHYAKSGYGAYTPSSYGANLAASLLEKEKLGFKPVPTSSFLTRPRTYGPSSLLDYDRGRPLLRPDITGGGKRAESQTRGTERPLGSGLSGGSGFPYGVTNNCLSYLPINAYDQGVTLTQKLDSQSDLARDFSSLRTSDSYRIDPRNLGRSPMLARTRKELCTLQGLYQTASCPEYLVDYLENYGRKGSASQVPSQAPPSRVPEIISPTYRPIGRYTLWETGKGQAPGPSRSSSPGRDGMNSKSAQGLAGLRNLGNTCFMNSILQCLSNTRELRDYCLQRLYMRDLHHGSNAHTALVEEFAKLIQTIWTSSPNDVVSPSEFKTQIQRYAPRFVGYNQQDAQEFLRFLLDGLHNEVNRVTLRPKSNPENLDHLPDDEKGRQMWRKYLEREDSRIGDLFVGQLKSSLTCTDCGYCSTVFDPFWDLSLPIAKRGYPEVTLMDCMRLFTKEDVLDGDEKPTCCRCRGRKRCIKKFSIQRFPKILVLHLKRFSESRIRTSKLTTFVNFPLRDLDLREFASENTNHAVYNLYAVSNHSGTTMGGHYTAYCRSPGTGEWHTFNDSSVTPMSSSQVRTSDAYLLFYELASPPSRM

Q: Which activity change, negative = inhibition does the source give for O=C(CSc1ncnc2c1oc1ccccc12)NC1CCCC1 here?
A: inactive

Q: Which activity change, negative = inhibition does the source give for CCCCN(CCCC)CCCNC(=O)CN1C(=O)COc2ccc(S(=O)(=O)N3CCC(C)CC3)cc21 here?
A: inactive

Q: For O=C(CN1CCOCC1)N1CCCc2c1c(=O)oc1ccc(OCc3ccccc3)cc21, which activity change, negative = inhibition is on record?
A: inactive

Q: How did the activity change, negative = inhibition turn out when CC(C)N1C(=O)N(c2ccccc2)C(C)(O)CC1(C)C (stereo not given) was run?
A: inactive

Q: For Cc1ccc(NC(=O)CC2C(=O)N(Cc3ccccc3)C(=S)N2NC(=O)c2cccc(F)c2)c(C)c1 (stereo not given), which activity change, negative = inhibition is on record?
A: inactive

Q: Which activity change, negative = inhibition does the source give for Cc1cc2c(c(=O)n1Cc1ccccc1)C1O[C@](CCCCN3C(=O)c4ccccc4C3=O)(Cc3ccccc31)O2 here?
A: -1.2% [at 7.66 µM]

Q: How did the activity change, negative = inhibition turn out when CCOCCOCCC(C(=O)O)P(=O)(c1ccccc1)c1ccccc1 (stereo not given) was run?
A: inactive

Q: Which activity change, negative = inhibition does the source give for c1ccc2c(c1)C(=NC1CCCCC1)NC2=NC1CCCCC1 here?
A: inactive

Q: Which activity change, negative = inhibition does the source give for CCOc1nc(OCC)nc(-n2cc(-c3ccccc3)nn2)n1 here?
A: inactive

Q: For O=C(CCl)Nc1ccc(Sc2ccc(NC(=O)CCl)cc2)cc1, which activity change, negative = inhibition is on record?
A: inactive

Q: How did the activity change, negative = inhibition turn out when C=CC[n+]1c(-c2ccc(C)cc2)csc1NNC(=O)Nc1ccccc1 was run?
A: inactive

Q: For CCN(CC(=O)Nc1ccc(NC(C)=O)cc1)C(=O)C1CC(=O)N(Cc2ccc(C)cc2)C1 (stereo not given), which activity change, negative = inhibition is on record?
A: inactive

Q: Which activity change, negative = inhibition does the source give for COc1ccc(/C=C/C(=O)c2ccc(NS(=O)(=O)c3ccc(C)cc3)cc2)cc1O here?
A: inactive

Q: With CCCCNC(=O)C(C)N(CCN(C)C)C(=O)CCCCCN1C(=O)NC(c2ccc(Cl)cc2)C(C(=O)OCc2ccccc2)=C1C (stereo not given) as the molecule, how does the activity change, negative = inhibition read?
A: inactive

Q: With O=C1C=CC(=O)N1c1ccc(N2CCCCC2)cc1 as the molecule, how does the activity change, negative = inhibition read?
A: inactive

Q: O=C(c1cccs1)n1nc(NCc2ccccc2)nc1NCc1ccccc1 was tested. Which activity change, negative = inhibition did it give?
A: inactive

Q: For O=C(CC1SC(=Nc2ccccc2)N(Cc2ccccn2)C1=O)Nc1cccc(Cl)c1 (stereo not given), which activity change, negative = inhibition is on record?
A: inactive

Q: Which Potency does the source give for C#CCOCCOCCOCCNc1nc(N2CCN(C(=O)CCCCCCCCCCNC(=O)[C@H]([C@@H](C)CC)n3cc(CCCCN=C(N)N)nn3)CC2)nc(N2CCN(C(=O)CCCCCCCCCCNC(=O)[C@H](CO)n3cc(CCCSC)nn3)CC2)n1 here?
A: 6.31 µM (active)

Q: For Cc1ccc(C2NC(C(=O)O)CS2)cc1 (stereo not given), which activity change, negative = inhibition is on record?
A: inactive

Q: Cn1c(SCC(=O)Nc2nccs2)nnc1-c1cccnc1 was tested. Which activity change, negative = inhibition did it give?
A: inactive

Q: Which activity change, negative = inhibition does the source give for [O-][n+]1c2c(nn1-c1ccc(Cl)c(Cl)c1)-c1nonc1CC2 here?
A: inactive

Q: With Cc1ccc(C2(C(F)(F)F)N=C3Sc4cc(C)cc(C)c4N3C(=O)N2)cc1 (stereo not given) as the molecule, how does the activity change, negative = inhibition read?
A: inactive

Q: O=c1c2ccccc2[nH]c(=S)n1CCN1CCC(=C(c2ccc(F)cc2)c2ccc(F)cc2)CC1 was tested. Which activity change, negative = inhibition did it give?
A: inactive

Q: CCC(C)n1c(-c2cc(OC)c(OC)c(OC)c2)nc2nc3ccccc3nc21 (stereo not given) was tested. Which activity change, negative = inhibition did it give?
A: inactive

Q: For COc1ccc(CCOC(=O)CNC(=O)c2ccc(Cl)cc2Cl)cc1, which activity change, negative = inhibition is on record?
A: inactive

Q: With Cc1ccc(NC(=O)C2CCC(C(C)(C)C)CC2)cc1S(=O)(=O)N1CCOCC1 (stereo not given) as the molecule, how does the activity change, negative = inhibition read?
A: inactive

Q: Which activity change, negative = inhibition does the source give for CCOC(=O)c1c(NC(=O)CCCN2CCOCC2)sc2c1CC(C)(C)OC2 here?
A: inactive

Q: For COC(=O)c1ccccc1Oc1c(F)c(F)nc(N2CCOCC2)c1F, which activity change, negative = inhibition is on record?
A: inactive

Q: Cc1cccc(N2CCN(Cc3nc(C4CC4)no3)CC2)n1 was tested. Which activity change, negative = inhibition did it give?
A: inactive

Q: Which activity change, negative = inhibition does the source give for CC1CCN(C(=O)c2ccc(S(=O)(=O)Cc3cc(F)ccc3F)c([N+](=O)[O-])c2)CC1 here?
A: inactive

Q: With Cc1c(C=O)c2ccccn2c1C(=O)c1ccncc1 as the molecule, how does the activity change, negative = inhibition read?
A: inactive

Q: COc1ccc(Br)cc1CN(C)CC(=O)Nc1cc(Cl)cc(Cl)c1 was tested. Which activity change, negative = inhibition did it give?
A: inactive

Q: How did the activity change, negative = inhibition turn out when Cn1c(CC(=O)NNC(=O)c2ccccc2F)nc2ccccc21 was run?
A: inactive

Q: Which activity change, negative = inhibition does the source give for COc1ccc(C(=O)/C=C/c2ccc(-c3ccccc3)cc2)cc1CSCC(=O)O here?
A: inactive

Q: How did the activity change, negative = inhibition turn out when Cc1ccc(S(=O)(=O)CC(=O)Nc2sc(C)c(C)c2C(N)=O)cc1 was run?
A: inactive

Q: O=C1OC2(CCCCC2)CC2=C1C1O[C@](c3ccsc3)(Cc3ccccc31)O2 was tested. Which activity change, negative = inhibition did it give?
A: -1.62% [at 7.66 µM]

Q: With COc1ccc2nc(NC3=NCN(CC4CCCO4)CN3)nc(C)c2c1 (stereo not given) as the molecule, how does the activity change, negative = inhibition read?
A: inactive

Q: O=c1[nH]c(=S)[nH]c2[nH]c(=S)[nH]c12 was tested. Which activity change, negative = inhibition did it give?
A: inactive

Q: How did the activity change, negative = inhibition turn out when CSc1ccc(NC(=O)N2CC(C)OC(C)C2)cc1 (stereo not given) was run?
A: inactive

Q: How did the activity change, negative = inhibition turn out when CC(C)(C)C(=O)NC1CC2CCCC(C1)N2C(=O)Nc1ccccc1F (stereo not given) was run?
A: inactive

Q: How did the activity change, negative = inhibition turn out when CC(C)(C)NC(=O)CSC(=Nc1ccccc1F)NC#N was run?
A: inactive

Q: Which activity change, negative = inhibition does the source give for Cc1coc2c(O)cc3c(c12)OC1(N2CCCCC2)C(=O)NCCCC31 (stereo not given) here?
A: inactive

Q: Which activity change, negative = inhibition does the source give for CCC(C)c1ccc(NC(=S)NCc2ccccn2)cc1 (stereo not given) here?
A: inactive

Q: CO[C@H]1[C@@H]2C=CO[C@@H](O[C@H]3O[C@@H](CO)[C@H](O)[C@@H](O)[C@@H]3O)[C@@H]2[C@@]2(CO)O[C@@H]12 was tested. Which activity change, negative = inhibition did it give?
A: inactive

Q: For CCNC(=S)N(CCN(CC)CC)Cc1cc2cc3c(cc2[nH]c1=O)OCO3, which activity change, negative = inhibition is on record?
A: inactive

Q: Which activity change, negative = inhibition does the source give for CCOC(=O)N1CCN(S(=O)(=O)c2ccc3c(c2)C(C)C(=O)N3)CC1 (stereo not given) here?
A: inactive

Q: For COc1ccc(OC)c(-c2c(=O)n(OCc3ccccc3Br)c3ccccc3[n+]2[O-])c1, which activity change, negative = inhibition is on record?
A: inactive

Q: With Cc1cc(C(F)(F)F)c(C#N)c(SCC(=O)NC2CC2)n1 as the molecule, how does the activity change, negative = inhibition read?
A: inactive

Q: For C=CCN(c1ccc(C(N)=O)cc1)S(C)(=O)=O, which activity change, negative = inhibition is on record?
A: inactive

Q: Cc1ccc(C2=NN(C(=O)CSc3nc(N)cc(N)n3)C(c3ccco3)C2)cc1 (stereo not given) was tested. Which activity change, negative = inhibition did it give?
A: inactive

Q: For CC(C)NC(=O)C(=O)NCCCOC(C)C, which activity change, negative = inhibition is on record?
A: inactive

Q: COc1ccc2c3c(c(=O)oc2c1)C1O[C@](CCCCN2C(=O)c4ccccc4C2=O)(Cc2c1ccc1ccccc21)O3 was tested. Which activity change, negative = inhibition did it give?
A: 0.0315% [at 7.66 µM]

Q: Cc1cccc(C)c1NC(=O)C1(C)c2cccc[n+]2CC(=O)N1Cc1cccs1 (stereo not given) was tested. Which activity change, negative = inhibition did it give?
A: inactive

Q: How did the activity change, negative = inhibition turn out when CC(C)(C)[Si](OCC[C@@H]1C[C@@]1(C)[C@@H](NP(=O)(c1ccccc1)c1ccccc1)c1ccccc1)(c1ccccc1)c1ccccc1 was run?
A: inactive

Q: CC(C)(C)n1ncc2c(=O)n(Cc3ccc(Cl)cc3)cnc21 was tested. Which activity change, negative = inhibition did it give?
A: inactive

Q: With CC(=O)C1=C(C)NC(=O)NC1c1cc(Br)ccc1OCC#N (stereo not given) as the molecule, how does the activity change, negative = inhibition read?
A: inactive

Q: For CC1O[C@H](OC2C(COC3OC(CO)C(O)[C@H](O)C3O)OC(OC3CC[C@]4(C)C(CC[C@@]5(C)[C@@H]4C=C[C@]46OC[C@@]7(CCC(C)(C)C[C@H]74)C(O)C[C@@]56C)C3(C)C)C(O)C2O)C(O)C(O)C1O (stereo not given in full), which activity change, negative = inhibition is on record?
A: inactive

Q: How did the activity change, negative = inhibition turn out when CCCOc1ccc(C(=O)C(CCC(CNCC)C(=O)c2ccc(OCCC)cc2)CNCC)cc1 (stereo not given) was run?
A: inactive

Q: With COc1ccc(-c2nc3cc(C)ccn3c2NC2CCCCC2)cc1SC1CCCCC1 as the molecule, how does the activity change, negative = inhibition read?
A: inactive

Q: Which activity change, negative = inhibition does the source give for Cc1ccc(-n2c(SCC(=O)N3CCC(C(=O)O)CC3)nc3ccccc3c2=O)cc1C here?
A: inactive
